High-throughput results as filed in PubChem.
Pf Dd2 growth = Plasmodium falciparum Dd2 growth inhibition; Potency, µM (doses to about 28.9 µM), without a hit: at the top dose activity, negative = inhibition, usual class: inhibitors; hit rate 4.3% among 120,000; P. falciparum Dd2 growth, SYBR Green, 72 h; active = well fitted inhibition curve with a large enough effect;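 note: plate controls were DMSO vehicle for no effect and reference drug for full effect; nearly all actives have a fitted effect of over 65% in size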
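Readout: SYBR Green fluorescence, 485 nm excitation, 535 nm emission, after ~16 h lysis at 37C. Before that, Dd2-infected red cells (2.5% hematocrit) grew 72 h with compound, 29 uM top final concentration.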
* hit, by the source's call; i = inactive; ! = not confirmed by another sample; [ ] = remark or other dose. Shown is part of a subset that was picked to be rich in hits. Potency is the fitted concentration of half-maximal effect.

SMILES | Pf Dd2 growth
CN(C)[C@@H]1CO[C@H](CNC(=O)N2CCOCC2)[C@H]1O | 20%[44.1 µM]
Cc1cccc(C)c1OCc1cc(=O)n2ccsc2n1 | -11%
O=C1CC(c2nc(-c3ccccc3)no2)CN1c1ccccc1 (configuration not stated) | 54%
O=C1CCN(S(=O)(=O)c2cccc(F)c2)CCCC(c2nc(-c3cccnc3)no2)CCN1 (configuration not stated) | i
CC1=C[C@@H](CN(C)CCO)[C@H](C(C)C)C[C@H]1Cc1nnc(-c2ccc(C)cc2)o1 | 10µM*
COc1ccc(C2=C(C(C)=O)Sc3nnc(-c4ccc(C)cc4)n3N2C(C)=O)cc1OC | 2.5µM*
COc1cc(-c2nnc(SCCOc3cc(C)cc(C)c3)o2)cc(OC)c1OC | 24%
COc1cc(OC)c(NC(=O)Cn2c(C)cc3nc4n(c(=O)c32)CCCC4)cc1Cl | -17%
CC(=O)Oc1c(-c2ccc(NC(=O)C(C)C)cc2)c(-c2ccc(F)cc2)nn1-c1ccc(F)cc1 | -14%
Cc1ccc(NC(=O)N2CCC(Oc3ncccc3C(=O)N3CCOCC3)C2)c(Cl)c1 (configuration not stated) | 10%
CCNC(=O)CC1COc2ccc(C(=O)NCCOC)cc2N1C (configuration not stated) | 9%
Cc1cc(C)c2oc(-c3cccc(NC(=O)c4ccc(Br)o4)c3)nc2c1 | 41%
Cc1noc(C)c1Cn1cc2c3c(cccc31)[C@H](CC(C)C)N[C@H](C(=O)O)C2 | i
O=C(NCCc1ccccc1)c1ccc(CSc2nc3cccnc3n2Cc2ccc(F)cc2)cc1 | 8.9µM*
COc1ccc(CN2CCCC(c3nn(-c4ccccc4)c(=O)[nH]3)C2)cc1 (configuration not stated) | -17%
COc1ccccc1-c1nnc([C@H]2CCN(Cc3cccnc3)C2)o1 | 13µM*
COc1ccc(N(CC(=O)NCCc2ccccc2)S(=O)(=O)c2c(C)nn(C)c2C)cc1 | -13%
Cc1ccc(C)c(NC(=O)CSc2nc(-c3ccccc3)cc(=O)[nH]2)c1 | 19%
CCOc1cc(=O)n2c(c1C(=O)N1CCN(c3ccc(F)cc3)CC1)CCCCC2 | i
CCOC(=O)c1cc(-c2ccccc2)n(CCC(=O)Nc2ccc(C)cc2Cl)c1C | -47%
CN(CC1CCOC1)C(=O)Nc1cc(F)ccc1F (configuration not stated) | 8%[5.79 µM]
O=C(c1cccnc1OC1CCN(Cc2ccccn2)C1)N1CCOCC1 (configuration not stated) | i
CC(C)c1ccc(NC(=O)Cn2c(=O)n(CCc3ccccc3)c(=O)c3ccccc32)cc1 | 14%
COc1ccc(CN2Cc3cc(NC(=O)c4ccc([N+](=O)[O-])cc4)ccc3OC(C)C2=O)c(OC)c1 (configuration not stated) | 10µM*
CN1C(=O)[C@H]2CC[C@@H]1CN(C(=O)CCSc1ccc3c(c1)OCCO3)C2 | -9%
SMILES | Pf Dd2 growth
COCCNC(=O)[C@@H]1C[C@H](Oc2cccnc2)CN1C(=O)c1cnccc1C | i
COc1ccc(CNC(=O)C2CCN(S(=O)(=O)c3cccc4nonc34)CC2)cc1OC | 80%
c1cc(OC2CCCCC2)ncc1-c1noc([C@@H]2CCCN2C2CCOCC2)n1 | 11µM*
O=C(NC1CCCCC1)N1[C@H]2CC[C@@H]1c1cncnc1C2 | 24%
COc1ccc(-c2cc(N3CCC(NC(=O)c4cc(C)cc(C)c4)C3)n[nH]2)cc1 (configuration not stated) | i
COC(=O)c1ccc2nc(C[C@@H]3C[C@@H](C(C)C)[C@H](CNC(=O)N4CCOCC4)C=C3C)[nH]c2c1 | 13µM*
Cc1cn(C)c(CC(=O)N2CCN(c3cccc(Cl)c3)CC2)c1C(=O)O | 2%
COc1ccc(CNC(=O)[C@H]2CCC[C@H]2NC(=O)c2ccc(OC)cc2)cc1 | -9%
c1cc(Cn2ccc3c(N4CCOCC4)nc(-c4cn[nH]c4)cc32)ccn1 | 3%[44.1 µM]
CN(c1ccccc1)S(=O)(=O)c1ccc(NC(=O)c2nc(S(C)(=O)=O)ncc2Cl)cc1 | 15%[5.79 µM]
Cc1cc(C)cc(-c2ccc(CN3CCCC(c4nc5ccc(F)cc5c(=O)[nH]4)C3)cc2)c1 (configuration not stated) | 10µM*!
Cc1ncccc1C(=O)N1CC(Oc2ccc(-c3nc(-c4ccccc4)no3)cc2)C1 | -25%[5.79 µM]
CNC(=O)[C@@H](c1ccc(OC)cc1)N1CCC[C@H]1C(=O)NCCN1CCOCC1 | i
Cc1ccc(NC(=O)c2nc(S(=O)(=O)Cc3ccc(F)cc3)ncc2Cl)cc1C | 43%[5.79 µM]
CCC(CC)C(=O)N1CCC2(CC1)C(=O)N(C)c1ccccc12 | i
CCS(=O)(=O)N1CCc2cc(C(=O)NCc3ccccc3Cl)ccc21 | 11%
CCC1CCCCN1C(=O)CSc1nc(-c2ccc(OC)c(OC)c2)cc(C(F)(F)F)n1 (configuration not stated) | i
O=C(Cc1ccc(F)cc1)N1CCC2(CC1)CC(N(Cc1ccccc1)C1CC1)CCO2 (configuration not stated) | 5.6µM*
O=C(NC1CCCC1)c1ccc2nnc(-c3cncc(Cl)c3)n2c1 | 1%
CCOc1ccc(NC(=O)N2CCc3cc(OC)c(OC)cc3C2CNC(=O)NC(C)C)cc1 (configuration not stated) | -3%
COc1cccc(NC(=O)c2ccc3c(c2)C(O)CCCCCN3C)c1 (configuration not stated) | -9%
CN(CCNC(=O)C1CCN(C(=O)N2CC3CC(C2)[C@H]2CCCC(=O)N2C3)CC1)C1CCCCC1 (some centres not stated) | i
O=C(Nc1cccc(-c2nc3ccccc3o2)c1)c1cc([N+](=O)[O-])ccc1N1CCOCC1 | 8.9µM*
CC(C)(C)n1cnc2cc(NCc3ccccc3Cl)ccc21 | i
O=C(Cc1ccccn1)N1CCC(c2nn(-c3ccc(F)cc3)c(=O)[nH]2)CC1 | -8%
SMILES | Pf Dd2 growth
COc1ncccc1-c1ncc2c(n1)OCCN(Cc1ccccc1)C2=O | -19%[44.1 µM]
O=C(c1ccc(CSc2ncccn2)o1)N1CCC(N2CCCC2=O)CC1 | -7%
COCCCNC(=O)c1[nH]c2cc(OC)ccc2c1Sc1ccc(C)cc1 | 25%
CN1CCCC2(CCN(c3ccc(C#N)cn3)C2)C1=O (configuration not stated) | -5%
CC(C)Cc1ccc(S(=O)(=O)N2CCCC(Cn3cnc4cccnc43)C2)cc1 (configuration not stated) | -10%
CCOc1ccccc1NC(=O)CSc1nnc(CC)c(CC)n1 | 8%
COc1ccccc1CCC(=O)N1C[C@@H](C(N)=O)[C@H](c2nc(C)no2)C1 | -26%
Cc1ccc2c(c1)cc1c(=O)n(CC(=O)N(C)c3ccccc3)nc(C)n12 | i
COc1ccc(Cl)cc1NC(=O)N(C)CC1CCOCC1 | -25%
COc1ccc(-c2ccc3c(c2)C(=O)N2CC[C@H](NS(=O)(=O)c4cccs4)[C@H]2C(=O)N3)cc1 | 11µM*
CS(=O)(=O)c1ncc(N(Cc2ccccc2)Cc2ccco2)c(C(=O)Nc2cccc(C(F)(F)F)c2)n1 | 6.3µM*
Cn1cc2c3c(cccc31)CN(C(=O)c1cccs1)CC2 | -21%
O=C(CCC1CCN(C(=O)c2ccoc2)CC1)N1CCC(Cc2ccccc2)CC1 | -9%
O=C1C2=C(Nc3ccccc3SC2c2ccc(Cl)c(Cl)c2)c2ccccc21 (configuration not stated) | 3.5µM*
CCN(C(=O)CCC(=O)N1CCC(C)(c2noc(C)n2)CC1)c1ccccc1 | 27%
Cc1ccc2c(n1)N(C)[C@H](CO)CCN(Cc1ccccc1Cl)C2 | -25%[44.1 µM]
O=C(C1CCCN(c2cnn(Cc3ccccc3)c(=O)c2)C1)N1CCCC1 (configuration not stated) | i
COc1ccc(-c2noc([C@@H]3C[C@H](NC(=O)COCC(=O)O)CN3C)n2)cc1 | -18%[44.1 µM]
COc1ccc(C(=O)Nc2c(C(=O)c3ccc(F)cc3)oc3ccccc23)cc1 | 56%
CCOc1ccc(CNC(=O)C2CCN(Cc3cc4ccccc4n3Cc3ccccc3C)CC2)cc1 | i
Cc1ccc2c(=O)cc(C(=O)Nc3nnc(CC(C)C)s3)oc2c1C | i
Cc1ccc(-c2nnc(Nc3ccc(C(=O)N(C)C)cc3)c3ccccc23)cc1S(=O)(=O)N(C)C | 11µM*
CC(C)CNC(=O)C1c2ccccc2C(=O)N(C2CCCC2)C12CCCC2 (configuration not stated) | -26%
Cc1ccccc1CN1C(=O)c2ccccc2Sc2ccc(C(=O)N3CCOCC3)cc21 | 31%
COc1ccc(CCC(=O)NCc2nnc3c(-c4nc(C)no4)cccn23)cc1 | i
